Laboratory results: PubChem BioAssay
The list shows a part of the results. Calls of active or inactive are those of the source.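 Rule for the calls, unless noted: active = aptamer binding inhibition above 30%, about 3 SD of noise from non-fluorescent compounds; inactive = inhibition at or below 30%.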

What was measured:
[1] = inhibitors of CD8+ T cell-vesicle binding, pilot screen, LFA-1/ICAM-1 modulator project, MLPCN validation set, flow cytometry (AID 2523;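 active = response below a set limit, under 55% cells CD8-positive and vesicle-bound, and CD8 cells' 90th-percentile brightness under 279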;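 for vesicle binding response: mean PE anti-B7-1 fluorescence of CD8+ cells relative to row control; 100% = QL9-loaded vesicles with DMSO vehicle in the same plate row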); conditions: 2C mouse CD8+ T cells, at 7 µM, stronger effect = lower value; double positive events: measured here: CD8+/vesicle+ event percentage
[2] = target: Integrin beta-1 (Homo sapiens) + Integrin alpha-4 (Homo sapiens) (UniProt P13612+P05556); assay: inhibition of HUTS-21 binding to VLA-4, pilot screen, VLA-4 allosteric modulator project, U937 cells, HUTS-21 mAb, flow cytometry, validation set (AID 2674;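 active = inhibition above 50%, about 3 SD of the validation set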;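 note: antibody binding induced by the VLA-4 ligand LDV present at three times its Kd; 0% = LDV ligand with antibody and no compound and 100% = antibody without LDV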); conditions: HUTS-21 LIBS mAb binding, at 6.7 µM, stronger effect = higher value, binding induced by LDV ligand
[3] = superoxide lowering in aged yeast cells, pilot screen, validation compound set (AID 2706;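 active = superoxide response below 65% of plate, a cut near 3 SD across the whole screen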;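 note: yeast exposed to compound for one week at 30 degrees C before staining; 100% = mean of all compound wells on the same plate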); conditions: S. cerevisiae aging, superoxide DHE fluorescence; at 10 µM, stronger effect = lower value
[4] = target: Beta-adrenergic receptor kinase 1 (Homo sapiens) (UniProt P25098); assay: GRK2 binders displacing RNA aptamer, biochemical, validation, human GRK2, bead flow cytometry (AID 488806); conditions: bead-bound GRK2, FAM-aptamer displacement, at 10 µM, stronger effect = higher value
[5] = target: AP-2 complex subunit beta (Homo sapiens) (UniProt P63010); assay: inhibitors of arrestin peptide binding to AP2, pilot screen, biochemical, validation set, GST-AP2 beads, flow cytometry (AID 504541;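 active = inhibition above 54%, about 3 SD of non-fluorescent compounds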;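 note: AP2 carries R879A mutation and is captured from E. coli lysate; bead-bound FITC arrestin peptide fluorescence measuring arrestin peptide binding to AP2; 0% = DMSO wells and 100% = excess unlabeled arrestin peptide control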); conditions: FITC arrestin peptide, at 10 µM, stronger effect = higher value, AP2 beta2 appendage fragment, R879A mutant
[6] = yeast V-ATPase proton transport modulators, S. cerevisiae, pHLuorin, HTS validation (AID 504600; in the data active = response above about 15%;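 note: plate controls were DMSO for no effect and reference compound for full effect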); conditions: S. cerevisiae pHLuorin cytosolic pH, at 10 µM, stronger effect = higher value
[7] = system: anti-desmoglein-3 scFv antibody binding to human DSG3; assay: inhibitors of anti-DSG3 scFv binding to DSG3, pilot screen, biochemical, validation compound set, bead-based, flow cytometry (AID 588368;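 active = binding below the plate cutoff, the plate median minus 3 SD, with a reading above zero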;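 note: signal is the median channel fluorescence of bead-bound GFP antibody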); conditions: Protein G beads, DSG3-Fc, scFv-GFP binding, at 10 µM, stronger effect = lower value
[8] = inhibitors of fungal efflux pumps CDR1, CDR2, MDR1, pilot screen, validation compound set, multiplex, phenotypic (AID 588506;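 active = efflux inhibition above 0.42, the validation set average plus 4 SD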;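 note: Nile Red retained in cells so higher fluorescence means more efflux inhibition; 0 = negative control wells and 1 = enniatin B 25 µM full block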); conditions: S. cerevisiae pump-expressing triplex, Nile Red efflux flow cytometry; at 10 µM; stronger effect = higher value; the pumps come from Candida albicans
[9] = target: ATP-binding cassette sub-family B member 6 (Homo sapiens) (UniProt Q9NP58); assay: ABCB6 transporter inhibitors, pilot screen, K562-ABCB6 cells, flow cytometry, validation set (AID 588550;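 active = inhibition above the screen-wide mean plus 3 SD, about 51%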;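 note: 0% = DMSO wells and 100% = benzethonium chloride 70 µM positive control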); conditions: K562-ABCB6 porphyrin accumulation, 1 h, at 10 µM, stronger effect = higher value
[10] = promoters of myeloid differentiation in arrested cells, primary screen, cell-based, GFP/MAC1 double positive, flow cytometry, validation set (AID 588685;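 active = differentiation response of at least 50%, scaled between solvent and reference control, from cells with both markers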;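 note: compound exposure lasts four days before antibody staining and flow analysis; 0% = DMSO wells and 100% = 5 µM fulvestrant positive control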); conditions: ER-HoxA9 marrow cells, stronger effect = higher value, normalized: vehicle 0, fulvestrant 100
[11] = LAP4-GFP expression modulators in yeast, confirmation, cell-based, second cherry pick, flow cytometry (AID 2621;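 active = GFP signal as percent of the solvent control above about 150%, meaning raised reporter expression, limit read from the data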;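 note: ratio of well median GFP fluorescence to plate DMSO mean so 100% = DMSO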); conditions: S. cerevisiae LAP4-GFP strain, 3 h, at 10 µM, stronger effect = higher value
[12] = modulators of MEP2-GFP levels in yeast, confirmation, S. cerevisiae, flow cytometry GFP, second cherry picks (AID 2622;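 active = GFP signal above 150% of the solvent control wells, that is a rise of more than half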;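 note: median channel GFP fluorescence of all gated yeast cells per well; ratio of median GFP to plate DMSO average so 100% = DMSO level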); conditions: S. cerevisiae MEP2-GFP strain, 3 h, at 10 µM, stronger effect = higher value
[13] = RPL19A-GFP modulators in TOR pathway yeast, confirmation, cell-based, S. cerevisiae, flow cytometry, second cherry pick (AID 2623;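 active = under 65% GFP response relative to DMSO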;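 note: median GFP channel fluorescence per well over the all cells gate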); conditions: S. cerevisiae RPL19A-GFP strain, 3 h, at 10 µM, stronger effect = lower value, 100% means same as DMSO wells
[14] = modulators of CIT2-GFP expression in yeast, confirmation, flow cytometry, second cherry pick, single plex (AID 2624;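 active = GFP response vs DMSO above about 150%, limit read from the data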;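 note: median green fluorescence per well over all gated yeast cells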); conditions: S. cerevisiae CIT2-GFP strain, 3 h, at 10 µM, stronger effect = higher value, DMSO control wells read 100%
[15] = AGP1-GFP expression modulators, hit retest, confirmation, cell-based, flow cytometry, S. cerevisiae, cherry pick set 2 (AID 2643;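 active = over 150 percent of DMSO response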;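 note: median GFP channel fluorescence over all cells without mother daughter split; sample median GFP divided by mean DMSO control so 100% equals DMSO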); conditions: S. cerevisiae AGP1-GFP strain, 3 h, at 10 µM, stronger effect = higher value

ATP-binding cassette sub-family B member 6 (Homo sapiens), sequence (Q9NP58 whole entry, looked up): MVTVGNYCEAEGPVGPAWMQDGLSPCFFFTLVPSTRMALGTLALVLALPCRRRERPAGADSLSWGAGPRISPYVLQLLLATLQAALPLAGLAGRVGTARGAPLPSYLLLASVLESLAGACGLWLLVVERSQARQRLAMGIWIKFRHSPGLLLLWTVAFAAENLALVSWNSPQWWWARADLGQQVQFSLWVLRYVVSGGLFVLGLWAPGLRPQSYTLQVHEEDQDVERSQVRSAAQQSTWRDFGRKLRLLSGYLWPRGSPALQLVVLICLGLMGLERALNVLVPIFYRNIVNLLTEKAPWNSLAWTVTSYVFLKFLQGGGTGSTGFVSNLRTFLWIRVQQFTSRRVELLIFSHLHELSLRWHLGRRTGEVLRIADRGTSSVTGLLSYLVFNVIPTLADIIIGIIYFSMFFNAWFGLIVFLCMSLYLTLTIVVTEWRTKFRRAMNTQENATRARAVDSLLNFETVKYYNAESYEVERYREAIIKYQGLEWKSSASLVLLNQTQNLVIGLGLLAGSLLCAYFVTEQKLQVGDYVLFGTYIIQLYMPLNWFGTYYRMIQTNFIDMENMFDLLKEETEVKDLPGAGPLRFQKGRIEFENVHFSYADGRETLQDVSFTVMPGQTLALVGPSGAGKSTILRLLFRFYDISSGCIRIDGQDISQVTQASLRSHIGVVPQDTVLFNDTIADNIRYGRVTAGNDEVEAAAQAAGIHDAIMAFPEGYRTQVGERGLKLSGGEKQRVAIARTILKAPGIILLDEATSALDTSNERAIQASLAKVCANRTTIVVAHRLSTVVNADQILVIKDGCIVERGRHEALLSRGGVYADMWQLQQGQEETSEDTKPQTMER
AP-2 complex subunit beta (Homo sapiens), sequence (P63010 whole entry, looked up, the tested form may be a part, one chain of several): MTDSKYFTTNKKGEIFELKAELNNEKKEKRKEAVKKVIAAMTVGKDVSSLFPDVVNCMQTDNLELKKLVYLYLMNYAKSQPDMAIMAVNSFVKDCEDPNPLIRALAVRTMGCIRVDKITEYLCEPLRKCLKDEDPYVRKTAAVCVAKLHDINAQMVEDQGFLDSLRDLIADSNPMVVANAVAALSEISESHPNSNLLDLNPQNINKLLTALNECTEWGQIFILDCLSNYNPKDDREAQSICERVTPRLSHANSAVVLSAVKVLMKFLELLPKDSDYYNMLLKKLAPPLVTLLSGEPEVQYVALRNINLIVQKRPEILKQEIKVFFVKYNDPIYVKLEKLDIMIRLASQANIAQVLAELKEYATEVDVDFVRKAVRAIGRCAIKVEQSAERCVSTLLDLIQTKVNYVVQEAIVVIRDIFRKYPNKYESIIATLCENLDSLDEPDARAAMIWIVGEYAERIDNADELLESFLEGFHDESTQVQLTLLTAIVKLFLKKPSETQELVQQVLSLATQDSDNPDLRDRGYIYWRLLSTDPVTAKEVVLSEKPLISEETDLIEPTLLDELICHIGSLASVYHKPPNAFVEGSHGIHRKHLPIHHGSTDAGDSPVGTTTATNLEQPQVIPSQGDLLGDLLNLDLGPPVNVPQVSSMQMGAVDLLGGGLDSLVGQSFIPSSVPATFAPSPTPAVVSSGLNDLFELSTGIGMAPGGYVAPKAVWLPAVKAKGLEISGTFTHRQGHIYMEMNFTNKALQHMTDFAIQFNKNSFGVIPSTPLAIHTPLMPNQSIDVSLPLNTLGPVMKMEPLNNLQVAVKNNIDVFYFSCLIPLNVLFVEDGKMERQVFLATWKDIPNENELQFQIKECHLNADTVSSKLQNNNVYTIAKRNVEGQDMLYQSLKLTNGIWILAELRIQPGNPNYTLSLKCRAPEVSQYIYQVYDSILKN
Integrin beta-1 (Homo sapiens) + Integrin alpha-4 (Homo sapiens), sequence (P05556 whole entry, looked up): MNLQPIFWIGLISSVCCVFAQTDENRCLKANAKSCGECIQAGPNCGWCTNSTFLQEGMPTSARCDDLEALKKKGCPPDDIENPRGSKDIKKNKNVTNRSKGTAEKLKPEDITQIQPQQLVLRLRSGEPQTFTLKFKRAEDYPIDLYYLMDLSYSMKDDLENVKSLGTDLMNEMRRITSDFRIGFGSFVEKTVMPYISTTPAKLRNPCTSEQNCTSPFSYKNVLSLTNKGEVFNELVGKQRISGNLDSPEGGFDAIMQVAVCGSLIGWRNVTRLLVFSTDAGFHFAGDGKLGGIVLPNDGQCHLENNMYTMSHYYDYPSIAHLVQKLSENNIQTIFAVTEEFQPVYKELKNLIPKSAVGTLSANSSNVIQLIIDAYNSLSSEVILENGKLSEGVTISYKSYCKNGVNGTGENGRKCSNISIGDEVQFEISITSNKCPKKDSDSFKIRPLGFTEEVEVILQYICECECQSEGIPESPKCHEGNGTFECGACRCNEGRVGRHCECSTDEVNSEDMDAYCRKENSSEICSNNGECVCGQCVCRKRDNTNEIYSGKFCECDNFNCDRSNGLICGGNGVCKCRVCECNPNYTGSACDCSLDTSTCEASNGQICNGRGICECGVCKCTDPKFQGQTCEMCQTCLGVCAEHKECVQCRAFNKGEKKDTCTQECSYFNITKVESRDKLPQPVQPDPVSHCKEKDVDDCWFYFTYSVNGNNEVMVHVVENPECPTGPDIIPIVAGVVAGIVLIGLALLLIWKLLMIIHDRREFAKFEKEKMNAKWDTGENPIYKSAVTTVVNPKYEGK
Integrin beta-1 (Homo sapiens) + Integrin alpha-4 (Homo sapiens), sequence (P13612 whole entry, looked up): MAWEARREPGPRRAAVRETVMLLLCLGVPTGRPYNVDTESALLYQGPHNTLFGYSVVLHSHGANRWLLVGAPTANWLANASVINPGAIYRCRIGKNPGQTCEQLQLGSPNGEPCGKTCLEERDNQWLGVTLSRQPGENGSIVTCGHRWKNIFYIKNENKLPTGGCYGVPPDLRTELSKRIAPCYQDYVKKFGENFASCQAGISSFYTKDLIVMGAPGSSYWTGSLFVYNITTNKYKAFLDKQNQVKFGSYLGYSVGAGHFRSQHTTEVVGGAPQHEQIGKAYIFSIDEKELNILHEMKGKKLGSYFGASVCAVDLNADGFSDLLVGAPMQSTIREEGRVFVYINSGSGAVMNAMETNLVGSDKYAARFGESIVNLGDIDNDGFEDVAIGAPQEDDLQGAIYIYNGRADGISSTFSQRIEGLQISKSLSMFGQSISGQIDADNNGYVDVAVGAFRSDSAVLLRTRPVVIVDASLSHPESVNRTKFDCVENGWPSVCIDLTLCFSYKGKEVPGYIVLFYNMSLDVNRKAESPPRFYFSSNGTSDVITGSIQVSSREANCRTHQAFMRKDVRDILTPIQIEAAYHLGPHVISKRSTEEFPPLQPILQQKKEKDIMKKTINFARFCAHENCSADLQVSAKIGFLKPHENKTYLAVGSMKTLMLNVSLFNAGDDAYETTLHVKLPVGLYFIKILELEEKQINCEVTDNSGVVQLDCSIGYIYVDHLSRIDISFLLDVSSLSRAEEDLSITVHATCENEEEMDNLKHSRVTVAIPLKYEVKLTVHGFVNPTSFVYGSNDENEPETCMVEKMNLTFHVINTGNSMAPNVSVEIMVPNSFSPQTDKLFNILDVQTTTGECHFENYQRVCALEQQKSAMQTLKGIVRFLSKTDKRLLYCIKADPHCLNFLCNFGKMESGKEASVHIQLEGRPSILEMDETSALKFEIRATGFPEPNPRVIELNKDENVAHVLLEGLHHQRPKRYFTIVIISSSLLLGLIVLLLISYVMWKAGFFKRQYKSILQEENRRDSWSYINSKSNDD
Beta-adrenergic receptor kinase 1 (Homo sapiens), sequence (P25098 whole entry, looked up, the tested form may be a part): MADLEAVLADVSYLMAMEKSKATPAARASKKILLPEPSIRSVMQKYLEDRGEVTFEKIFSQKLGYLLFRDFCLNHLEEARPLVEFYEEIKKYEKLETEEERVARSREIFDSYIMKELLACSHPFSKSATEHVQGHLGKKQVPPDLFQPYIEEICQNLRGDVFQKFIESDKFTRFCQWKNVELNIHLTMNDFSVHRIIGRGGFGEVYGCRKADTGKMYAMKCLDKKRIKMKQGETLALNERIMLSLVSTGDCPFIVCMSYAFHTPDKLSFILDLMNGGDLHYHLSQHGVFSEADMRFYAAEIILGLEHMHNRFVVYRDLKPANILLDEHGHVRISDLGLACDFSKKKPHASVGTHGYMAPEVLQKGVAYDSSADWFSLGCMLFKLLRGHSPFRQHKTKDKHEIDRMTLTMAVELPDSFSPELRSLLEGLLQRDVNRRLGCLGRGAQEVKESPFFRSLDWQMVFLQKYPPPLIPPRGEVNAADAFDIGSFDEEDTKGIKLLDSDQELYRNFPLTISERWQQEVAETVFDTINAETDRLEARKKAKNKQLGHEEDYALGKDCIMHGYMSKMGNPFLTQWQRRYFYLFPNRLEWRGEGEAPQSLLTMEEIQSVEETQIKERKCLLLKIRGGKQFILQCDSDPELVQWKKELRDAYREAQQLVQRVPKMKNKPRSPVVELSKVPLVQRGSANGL

| SMILES | double positive events [1] | vesicle binding response [1] | inhibition [2] | superoxide response (% of plate) [3] | aptamer binding inhibition [4] | inhibition [5] | response [6] | binding (% of control) [7] | efflux inhibition (fraction of control) [8] | inhibition [9] | differentiation response [10] | GFP response vs DMSO [11] | GFP response vs DMSO [12] | GFP response vs DMSO [13] | GFP response vs DMSO [14] | percent response vs DMSO [15] |
| --- | --- | --- | --- | --- | --- | --- | --- | --- | --- | --- | --- | --- | --- | --- | --- | --- |
| CCNC(=O)c1sc2cc(C)ccc2c1Cl | 60.2% | 294% (inactive) | -10.5% (inactive) | 86.4% (inactive) | -2% (inactive) | -9.7% (inactive) | 0.2% (inactive) | 99.5% (inactive) | -0.16 (inactive) | 5% (inactive) | 1.41% (inactive) |  |  |  |  |  |
| C(=C/c1nccc2c1[nH]c1ccccc12)/c1ccc2c(c1)OCO2 | 58.5% | 170% (inactive) | -239% (inactive) | 93.4% (inactive) | -1% (inactive) | 23.3% (inactive) | 1.54% (inactive) | 144% (inactive) | -0.35 (inactive) | 8% (inactive) | -18% (inactive) |  |  |  |  |  |
| CNS(=O)(=O)c1ccc(C)cc1 | 56.5% | 148% (inactive) | 6.29% (inactive) | 99.3% (inactive) | 2% (inactive) | -8.71% (inactive) | 17.1% (active) | 93.9% (inactive) | 0.1 (inactive) | 8% (inactive) | -0.2% (inactive) |  |  |  |  |  |
| CC1(C)Cc2nc3oc4c(NCc5ccccc5)ncnc4c3cc2CO1 | 49.8% | 183% (inactive) | 4.42% (inactive) | 95.3% (inactive) | -2% (inactive) | -8.27% (inactive) | -4.11% (inactive) | 105% (inactive) | -0.2 (inactive) | 5% (inactive) | 0% (inactive) |  |  |  |  |  |
| Cc1ccc2nc3c(cc(C(=O)NCC4CCCO4)c(=N)n3CCCOC(C)C)c(=O)n2c1 (stereo not drawn) | 62.1% | 176% (inactive) | 9.09% (inactive) | 82.4% (inactive) | 0% (inactive) | -3.18% (inactive) | -20.8% (inactive) | 100% (inactive) | 0.33 (inactive) | 14% (inactive) | -24.4% (inactive) |  |  |  |  |  |
| O=C(O)CCn1c(=S)n(CCC(=O)O)c2ccccc21 | 53.4% | 162% (inactive) | 8.15% (inactive) | 112% (inactive) | 4% (inactive) | 4.52% (inactive) | -0.83% (inactive) | 101% (inactive) | -0.05 (inactive) | 5% (inactive) | -6.66% (inactive) |  |  |  |  |  |
| COc1ccc(C(=O)OCc2cc3cccc(C)c3[nH]c2=O)cc1 | 49.3% | 163% (inactive) | 5.36% (inactive) | 112% (inactive) | 0% (inactive) | 8.12% (inactive) | -29% (inactive) | 96.4% (inactive) | 0.06 (inactive) | 8% (inactive) | -29.3% (inactive) |  |  |  |  |  |
| Cc1c(CCOC(=O)CC23CC4CC(CC(C)(C4)C2)C3)sc[n+]1Cc1ccc([N+](=O)[O-])cc1 | 59% | 208% (inactive) | 8.15% (inactive) | 98.4% (inactive) | -9% (inactive) | -6.04% (inactive) | 3.23% (inactive) | 108% (inactive) | 1.81 (active) | 6% (inactive) | 0% (inactive) |  |  |  |  |  |
| Cc1nc(N[C@@H](Cc2c[nH]c3ccccc23)C(=O)O)c2oc3ccccc3c2n1 | 62.1% | 218% (inactive) | -0.24% (inactive) | 104% (inactive) | 0% (inactive) | -8.46% (inactive) | -0.92% (inactive) | 102% (inactive) | -0.24 (inactive) | 9% (inactive) | -9.89% (inactive) |  |  |  |  |  |
| CC(=O)N=c1sc(S(N)(=O)=O)nn1C | 48.1% | 166% (inactive) | -9.57% (inactive) | 97% (inactive) | 4% (inactive) | -6.47% (inactive) | -25.8% (inactive) | 99.6% (inactive) | -0.01 (inactive) | 8% (inactive) | 11.1% (inactive) |  |  |  |  |  |
| O=C(CNC(=O)OCc1ccccc1)NC1CCCCCC1 | 55.1% | 201% (inactive) | 10% (inactive) | 90.8% (inactive) | 4% (inactive) | 1.41% (inactive) | 11.3% (inactive) | 99.1% (inactive) | -0.05 (inactive) | 12% (inactive) | 6.26% (inactive) |  |  |  |  |  |
| O=C(NC(CO)Cc1ccc([N+](=O)[O-])cc1)C(Cl)Cl (stereo not drawn) | 57.3% | 146% (inactive) | -11.4% (inactive) | 100% (inactive) | 15% (inactive) | 0.05% (inactive) | 0.32% (inactive) | 100% (inactive) | -0.24 (inactive) | 14% (inactive) | -24.4% (inactive) |  |  |  |  |  |
| CC1(C)CC(=O)c2cc(O)ccc2O1 | 61% | 199% (inactive) | 13.8% (inactive) | 95.8% (inactive) | 3% (inactive) | 10.6% (inactive) | -2.03% (inactive) | 107% (inactive) | -0.01 (inactive) | 11% (inactive) | -13.1% (inactive) |  |  |  |  |  |
| COc1ccc2nc(N3CCN(C(=O)c4ccc([N+](=O)[O-])o4)CC3)sc2c1 |  |  |  |  |  |  |  |  |  |  |  | 252% (active) | 255% (active) | 87% (inactive) | 243% (active) | 87.3% (inactive) |
